Measurements from PubChem BioAssay (EPA / NIEHS).
The source made the active and inactive calls. The calls were made as follows: active = hit-call score of the fitted dose curve at least 0.9, where 1 is the maximum; inactive = score below 0.9.

How the values were obtained:
[1] = APR_HepG2_P-H2AX_72hr: Apredica 72-hour HepG2 Assay for H2AX Phosphorylation (AID 2282916); conditions: imaging, actives raise or lower the signal;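 also: phospho-histone H2A.x immunostain intensity per cell marking DNA damage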
Method in brief: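 Phospho-histone H2A.x immunofluorescence, multiplexed with Hoechst and c-Jun, quantified by high-content imaging. Compounds applied to HepG2 for 72 h across ten concentrations (0.39–200 uM, 0.5% DMSO), in duplicate; DMSO baseline.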

[2] = APR_HepG2_MitoMembPot_72hr: Apredica 72-hour HepG2 Assay for Mitochondrial Membrane Potential (AID 2282917); conditions: imaging, actives raise or lower the signal
Method in brief: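 HepG2 cells dosed 72 hr with compound at 0.39–200 uM in duplicate, 0.5% v/v DMSO final. Mitochondria stained with 250 nM MitoTracker Red CMXRos for 30 min before formaldehyde fixation, imaged by high-content fluorescence; bidirectional fit versus DMSO.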

[3] = APR_HepG2_MitoticArrest_72hr: Apredica 72-hour HepG2 Assay for Mitotic Arrest (AID 2282918); conditions: high-content imaging, actives raise or lower the signal
Method in brief: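 Mitotic arrest in HepG2 is scored from phospho-histone H3 staining after 72 hr dosing across 0.39–200 uM, with DMSO at 0.5% v/v. Nuclei are identified by Hoechst 33342 and fluorescence intensity is quantified per cell.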

[4] = APR_HepG2_MicrotubuleCSK_72hr: Apredica 72-hour HepG2 Assay for Microtubule CSK Stabilty (AID 2282919); conditions: HepG2 microtubule cytoskeleton, high-content imaging, actives raise or lower the signal
Method in brief: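 HepG2, 72 hr cmpd exposure, 0.39–200 uM (10 pts, duplicate), 0.5% DMSO. 3.7% formaldehyde fix, 0.5% Triton perm, anti-alpha-tubulin/Cy5 plus Hoechst. HCS fluorescence intensity; bidirectional fit vs DMSO baseline; taxol as positive control.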

[5] = APR_HepG2_P-H2AX_24hr: Apredica 24-hour HepG2 Assay for H2AX Phosphorylation (AID 2282920); conditions: high-content imaging, actives raise or lower the signal
Method in brief: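 Signal comes from a FITC-labeled secondary detecting phospho-histone H2A.x in fixed HepG2 cells, quantified by automated imaging at 20x. Dosing ran 24 hr across 0.39–200 uM with 0.5% v/v DMSO.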

[6] = APR_HepG2_StressKinase_72hr: Apredica 72-hour HepG2 Assay for Stress Kinase (AID 2282921); conditions: HepG2 stress kinase (phospho-c-Jun) imaging, actives raise or lower the signal
Method in brief: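 Stress kinase signal is phospho-c-Jun immunofluorescence (1:500 primary, Cy3 secondary) in fixed, permeabilized human HepG2 cells imaged at 20x. Exposure lasted 72 hr over ten concentrations from 0.39 to 200 uM, 0.5% DMSO, in duplicate. Bidirectional fit versus DMSO.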

[7] = APR_HepG2_StressKinase_24hr: Apredica 24-hour HepG2 Assay for Stress Kinase (AID 2282922); conditions: HepG2 stress kinase (phospho-c-Jun) imaging, actives raise or lower the signal
Method in brief: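 Read-out: phospho-c-Jun immunofluorescence (Cy3 secondary) quantified by high-content imaging at 20x, nuclei defined by Hoechst 33342. Human HepG2 liver cells dosed 24 hr, 0.39–200 uM, DMSO 0.5% v/v; gain or loss of signal fitted relative to DMSO.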

[8] = APR_HepG2_p53Act_72hr: Apredica 72-hour HepG2 Assay for p53 Activation (AID 2282923); conditions: high-content imaging, actives raise or lower the signal;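 also: average cellular p53 protein immunofluorescence intensity in HepG2 cells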
Method in brief: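 After 72 h with compound (ten points, 0.39 to 200 uM, final DMSO 0.5% v/v), fixed HepG2 cells were labelled with sheep anti-p53 and Hoechst 33342 and imaged; gain or loss versus DMSO scored.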

[9] = APR_HepG2_MitoMass_72hr: Apredica 72-hour HepG2 Assay for Mitochondrial Mass (AID 2282924); conditions: high-content imaging, actives raise or lower the signal;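 also: MitoTracker Red CMXRos stain intensity per cell imaged as mitochondrial mass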
Method in brief: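 Read-out: MitoTracker Red fluorescence intensity from automated imaging (20x, six fields per well) in human HepG2 liver cells. Dosing ran 72 hr, 0.39–200 uM, 0.5% DMSO; bidirectional curve fitting versus DMSO baseline.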

[10] = ATG_CRE_CIS: Attagene CIS-FACTORIAL HepG2 Assay for human cAMP Responsive Element (CRE) binding protein 3 (AID 2282926); conditions: HepG2 CRE cis-reporter, Attagene multiplexed mRNA; actives raise or lower the signal
Method in brief: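 Cells carrying cis-regulated reporter constructs respond through their own endogenous factors. After 24 h treatment, RNA is reverse-transcribed, amplified, labelled and sized by capillary electrophoresis; up- and down-regulation are both scored against vehicle.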

[11] = target: CCAAT/enhancer-binding protein beta (Homo sapiens) (UniProt P17676); assay: ATG_C_EBP_CIS: Attagene CIS-FACTORIAL HepG2 Assay for human CCAAT/Enhancer Binding Protein (C/EBP) beta (AID 2282927); conditions: HepG2 Attagene cis-factorial transcription factor reporter; actives raise or lower the signal
Chain of CCAAT/enhancer-binding protein beta (Homo sapiens) (P17676 whole entry, looked up): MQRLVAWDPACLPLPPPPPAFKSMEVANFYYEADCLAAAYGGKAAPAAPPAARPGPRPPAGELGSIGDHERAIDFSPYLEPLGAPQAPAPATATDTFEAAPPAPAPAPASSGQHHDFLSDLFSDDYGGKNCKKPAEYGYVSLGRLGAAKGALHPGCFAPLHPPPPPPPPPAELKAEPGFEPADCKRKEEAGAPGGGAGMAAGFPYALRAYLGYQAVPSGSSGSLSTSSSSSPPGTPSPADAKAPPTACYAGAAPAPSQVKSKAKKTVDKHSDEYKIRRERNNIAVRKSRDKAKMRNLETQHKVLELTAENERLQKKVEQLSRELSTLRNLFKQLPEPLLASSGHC
Method in brief: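 HepG2 transiently transfected with multiplexed reporter units under cis-regulatory promoters reporting endogenous C/EBPb activity. After 24 h exposure, reporter mRNA assayed by RT-PCR, fluorescent labelling, HpaI digestion and capillary electrophoresis; bidirectional fitting versus DMSO.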

[12] = ATG_CMV_CIS: Attagene CIS-FACTORIAL HepG2 Assay for human CMV (Internal Marker) (AID 2282928); conditions: HepG2 CMV promoter reporter, transcription factor profiling; actives raise or lower the signal;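 also: endpoint acts as a background internal control marker rather than a target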
Method in brief: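 Readout: fluorescent reporter cDNA fragments separated by capillary electrophoresis after RT-PCR and HpaI cut. Cells: HepG2 carrying transfected cis-promoter reporter constructs, dosed 24 h. Endpoint serves as background internal-marker control, fit bidirectionally versus DMSO.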

[13] = ATG_DR4_LXR_CIS: Attagene CIS-FACTORIAL HepG2 Assay for human Liver X Receptor (LXR), DR4 submotif (AID 2282929); conditions: HepG2 Attagene DR4 cis-reporter, mRNA transcription; actives raise or lower the signal
Method in brief: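 DR4 cis-reporter in HepG2, 24 h exposure. Detection: RT-PCR, 6-FAM labelling, CE fragment analysis. Endpoint fitted bidirectionally, DMSO = baseline.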

[14] = target: Aryl hydrocarbon receptor (Homo sapiens) (UniProt P35869); assay: ATG_Ahr_CIS: Attagene CIS-FACTORIAL HepG2 Assay for human Aryl Hydrocarbon Receptor (Ahr) (AID 2282930); conditions: HepG2 AhR cis-factorial reporter transcription; actives raise or lower the signal
Chain of Aryl hydrocarbon receptor (Homo sapiens) (P35869 whole entry, looked up): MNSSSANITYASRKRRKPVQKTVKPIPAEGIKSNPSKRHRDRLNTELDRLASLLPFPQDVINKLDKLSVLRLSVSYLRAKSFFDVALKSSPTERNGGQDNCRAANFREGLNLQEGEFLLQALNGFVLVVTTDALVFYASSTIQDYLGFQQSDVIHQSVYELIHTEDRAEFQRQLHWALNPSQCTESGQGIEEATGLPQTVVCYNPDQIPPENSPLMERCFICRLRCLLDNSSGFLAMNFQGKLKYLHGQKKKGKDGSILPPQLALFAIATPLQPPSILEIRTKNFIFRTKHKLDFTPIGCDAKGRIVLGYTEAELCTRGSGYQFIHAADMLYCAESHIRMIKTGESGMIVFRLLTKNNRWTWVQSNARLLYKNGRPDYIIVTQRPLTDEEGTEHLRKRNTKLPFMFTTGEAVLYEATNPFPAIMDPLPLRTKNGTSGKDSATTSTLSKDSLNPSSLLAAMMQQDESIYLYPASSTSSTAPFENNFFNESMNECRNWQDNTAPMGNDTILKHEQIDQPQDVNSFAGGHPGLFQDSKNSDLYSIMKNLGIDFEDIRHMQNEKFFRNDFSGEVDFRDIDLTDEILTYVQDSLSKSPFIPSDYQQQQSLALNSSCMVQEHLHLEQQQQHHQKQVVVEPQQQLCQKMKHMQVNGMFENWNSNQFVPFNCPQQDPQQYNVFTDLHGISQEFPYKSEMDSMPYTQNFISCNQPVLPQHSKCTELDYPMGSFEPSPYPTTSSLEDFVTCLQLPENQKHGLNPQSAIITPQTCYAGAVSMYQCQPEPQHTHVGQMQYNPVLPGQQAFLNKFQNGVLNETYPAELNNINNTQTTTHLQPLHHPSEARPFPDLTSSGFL
Method in brief: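 HepG2 cells transiently transfected with cis-element-driven multiplexed reporter units; endogenous AhR activity read as reporter mRNA 24 h after dosing, via RT-PCR, 6-FAM labelling, HpaI digestion and capillary electrophoresis. Bidirectional fit relative to DMSO.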

[15] = ATG_AP_1_CIS: Attagene CIS-FACTORIAL HepG2 Assay for human Activator Protein 1 (AP-1) (AID 2282931); conditions: HepG2 Attagene cis-factorial AP-1 reporter mRNA; actives raise or lower the signal
Method in brief: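 Cis-regulated reporter units transiently expressed in HepG2 report endogenous transcription-factor activity. Signal: reporter mRNA at 24 h, via RT-PCR and fluorescent capillary electrophoresis. Endpoint derived by bidirectional fitting, DMSO as negative control.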

[16] = ATG_AP_2_CIS: Attagene CIS-FACTORIAL HepG2 Assay for human Activator Protein 2 (AP-2) (AID 2282932); conditions: HepG2 AP-2 cis-reporter, Attagene transcription factor profiling; actives raise or lower the signal
Method in brief: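 Liver-derived HepG2 line, cis-reporter system measuring endogenous factors; 24 h dosing; reporter mRNA detected by fluorescent RT-PCR and capillary electrophoresis.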

[17] = ATG_BRE_CIS: Attagene CIS-FACTORIAL HepG2 Assay for human Bone Morphogenetic Protein (BMP) Response Element (BRE) (AID 2282933); conditions: HepG2 BMP response element reporter, Attagene transcription factor profiling; actives raise or lower the signal
Method in brief: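 Read-out: reporter mRNA induction quantified by RT-PCR and capillary electrophoresis after 24 h chemical exposure of transfected HepG2 cells. Endogenous factor activity on the BMP response element; gain or loss fitted against DMSO baseline.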

[18] = APR_HepG2_NuclearSize_72hr: Apredica 72-hour HepG2 Assay for Nuclear Size (AID 2282925); conditions: high-content imaging, actives raise or lower the signal
Method in brief: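 Read-out: nuclear diameter from Hoechst 33342 images (ArrayScan, 20x, six fields/well), via cell-cycle image analysis. HepG2 were dosed 0.39–200 uM for 72 hr in 0.5% DMSO. Bidirectional fit relative to DMSO.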

[19] = target: Retinoic acid receptor alpha (Homo sapiens) (UniProt P10276); assay: ATG_DR5_RAR_CIS: Attagene CIS-FACTORIAL HepG2 Assay for human Retinoic Acid Receptor Alpha (RARE), DR5 submotif (AID 2282934); conditions: HepG2 Attagene cis-factorial RARE DR5 reporter, mRNA; actives raise or lower the signal;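 as to AC50: reporter responds to endogenous RAR alpha beta and gamma in HepG2 not RARA alone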
Chain of Retinoic acid receptor alpha (Homo sapiens) (P10276 whole entry, looked up): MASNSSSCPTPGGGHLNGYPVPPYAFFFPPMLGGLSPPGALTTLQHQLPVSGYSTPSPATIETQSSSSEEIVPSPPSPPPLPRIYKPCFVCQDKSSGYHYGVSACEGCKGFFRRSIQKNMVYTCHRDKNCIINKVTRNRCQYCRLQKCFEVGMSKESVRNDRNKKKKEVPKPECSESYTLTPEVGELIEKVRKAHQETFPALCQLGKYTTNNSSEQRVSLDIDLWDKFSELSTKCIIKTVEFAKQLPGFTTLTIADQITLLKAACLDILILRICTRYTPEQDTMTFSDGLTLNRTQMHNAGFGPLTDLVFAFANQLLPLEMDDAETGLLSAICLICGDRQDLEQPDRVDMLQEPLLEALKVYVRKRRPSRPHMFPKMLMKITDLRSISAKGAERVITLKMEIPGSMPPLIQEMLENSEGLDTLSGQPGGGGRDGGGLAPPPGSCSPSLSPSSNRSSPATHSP
Method in brief: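 HepG2 cells transiently transfected with multiplexed reporter units; DR5 cis-element drives reporter through endogenous transcription factors. After 24 h dosing, reporter mRNA quantified by RT-PCR, fluorescent labeling, HpaI digestion and capillary electrophoresis; bidirectional fitting versus DMSO.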

[20] = target: Transcription factor E2F1 (Homo sapiens) (UniProt Q01094); assay: ATG_E2F_CIS: Attagene CIS-FACTORIAL HepG2 Assay for human E2F Transcription Factor 1 (AID 2282935); conditions: HepG2 Attagene cis-reporter, E2F reporter RNA transcripts; actives raise or lower the signal
Chain of Transcription factor E2F1 (Homo sapiens) (Q01094 whole entry, looked up): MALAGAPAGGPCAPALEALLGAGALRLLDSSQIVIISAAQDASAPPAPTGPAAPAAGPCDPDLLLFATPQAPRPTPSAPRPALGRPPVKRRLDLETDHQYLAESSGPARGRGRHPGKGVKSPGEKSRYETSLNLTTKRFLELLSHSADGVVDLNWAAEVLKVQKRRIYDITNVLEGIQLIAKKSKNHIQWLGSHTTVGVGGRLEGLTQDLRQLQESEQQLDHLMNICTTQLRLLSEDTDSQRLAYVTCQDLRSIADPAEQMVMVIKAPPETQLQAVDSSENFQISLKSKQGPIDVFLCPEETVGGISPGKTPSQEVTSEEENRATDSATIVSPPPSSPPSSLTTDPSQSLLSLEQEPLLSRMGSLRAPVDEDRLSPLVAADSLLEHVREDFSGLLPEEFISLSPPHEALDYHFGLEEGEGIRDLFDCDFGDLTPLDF
Method in brief: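 Liver-derived HepG2 cells expressing transfected promoter-driven reporter units received test chemical for 24 hours. Signal gains or losses were fitted bidirectionally against DMSO.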

Measured: AC50

COC(=O)c1ccccc1N
active: [14] 43.8 µM
not listed: [18] | [19] | [20]
inactive: all other assays above

Cc1cc(N=Nc2ccccc2C)ccc1N
active: [5] 100 µM | [7] 100 µM | [8] 2.34 µM | [18] 56.3 µM | [14] 2.99 µM
not listed: [17]
inactive: all other assays above

CNC(=O)Oc1cccc2c1OC(C)(C)C2
active: [14] 65.6 µM
not listed: [13] | [20]
inactive: all other assays above

Cn1cc(-c2ccccc2)c(=O)c(-c2cccc(C(F)(F)F)c2)c1
active: [10] 79.1 µM | [11] 66.9 µM | [14] 69.1 µM | [19] 15.3 µM
not listed: [13]
inactive: all other assays above

COP(=S)(OC)SCN1C(=O)c2ccccc2C1=O
not listed: [13] | [19] | [20]
inactive: all other assays above

C=CCc1ccc2c(c1)OCO2
not listed: [13] | [14]
inactive: all other assays above

O=C(N[C@H](c1ccccc1)[C@@H]1CN2CCC1CC2)c1c(Cl)ccc(C(F)(F)F)c1Cl
active: [1] 44 µM | [3] 24 µM | [5] 117 µM
not listed: [17] | [19] | [20]
inactive: all other assays above

[Cl-].[Cl-].[Hg+2]
active: [3] 17.6 µM | [4] 13.2 µM | [5] 21.5 µM | [7] 19.8 µM
not listed: [13] | [17] | [19] | [20]
inactive: all other assays above

Nc1ccc(Oc2ccc(N)cc2)cc1
not listed: [18] | [20]
inactive: all other assays above

CCCCCCCCOC(=O)c1ccc(C(=O)OCCCCCCCC)c(C(=O)OCCCCCCCC)c1
not listed: [20]
inactive: all other assays above

O=C(O)C1C2CCC(O2)C1C(=O)O (stereo not given)
active: [1] 22.2 µM | [3] 19.6 µM | [5] 29.4 µM | [8] 21.2 µM | [9] 50.2 µM | [18] 36 µM | [10] 80.7 µM | [12] 77.8 µM | [15] 59 µM | [19] 75.4 µM
inactive: [2] | [4] | [6] | [7] | [11] | [13] | [16]

CN(C)C(=O)Nc1ccc(Cl)cc1
active: [14] 58.5 µM
not listed: [18] | [19]
inactive: all other assays above

O=C1CCCO1
not listed: [13] | [17]
inactive: all other assays above

CO[C@@H]1[C@H](OC(=O)NC(=O)CCl)CC[C@]2(CO2)[C@H]1[C@@]1(C)O[C@@H]1CC=C(C)C
active: [13] 10.2 µM
not listed: [18]
inactive: all other assays above
